This is an account of results in PubChem BioAssay (EPA / NIEHS).

“And” between values parts separate entries of the source, which are not always exact repeats. Equal values may be shown once. Where a structure was tested more than once in an assay, its records may differ in their call. The source made the active and inactive calls. The calls were made as follows: active = hit-call score of the fitted dose curve at least 0.9, where 1 is the maximum; inactive = score below 0.9.

The nature of test [1]: BSK_KF3CT_SRB: Viability Assessment in the BioMAP Diversity Plus: KF3CT Assay (AID 2283069).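 Also: total protein by sulforhodamine B staining as a cytotoxicity measure; read 24 h after compound addition.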 The note with it: primary human keratinocytes with fibroblasts. In short, it runs like this:
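SRB read-out at 560 nm (0.1% stain, TCA-fixed cells) gauges overt cytotoxicity in a human skin keratinocyte–fibroblast co-culture 24 h post-dosing. Signal change was fitted bidirectionally relative to DMSO control.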

Read-out in test [2]: Interleukin-1 alpha (IL1a), IL1A (gene 3552)
Put plainly: BSK_KF3CT_IL1a: BioMAP Diversity Plus: KF3CT Assay for Interleukin-1 alpha (IL1a) Biomarker Activity (AID 2283070). Particulars: primary human keratinocytes with fibroblasts; actives raise or lower the signal. In short, it runs like this: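 Primary skin co-culture (keratinocytes, foreskin fibroblasts), 24 h exposure; ELISA for IL-1a; bidirectional curve fit vs DMSO.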

Read-out in test [3]: C-C motif chemokine 2 (Homo sapiens) (UniProt P13500)
Briefly: BSK_KF3CT_MCP1: BioMAP Diversity Plus: KF3CT Assay for Monocyte Chemoattractant Protein 1 (MCP1/CCL2) Biomarker Activity (AID 2283073). The note with it: primary human keratinocytes with fibroblasts; actives raise or lower the signal. The essentials: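 KF3CT skin co-culture (keratinocytes/foreskin fibroblasts), 24 h post-dose; MCP-1 by ELISA; gain/loss of signal fit bidirectionally vs DMSO baseline.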

Read-out in test [4]: urokinase plasminogen activator (uPA), PLAU (gene 5328)
Put plainly: BSK_KF3CT_uPA: BioMAP Diversity Plus: KF3CT Assay for urokinase plasminogen activator (uPA) Biomarker Activity (AID 2283075). The note with it: primary human keratinocytes with fibroblasts; actives raise or lower the signal. The essentials: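 Skin co-culture (keratinocytes + foreskin fibroblasts), human primary; 24 h post-dose; uPA by ELISA; gain/loss fit vs DMSO baseline.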

Read-out in test [5]: E-selectin (Homo sapiens) (UniProt P16581)
Briefly: BSK_LPS_Eselectin: BioMAP Diversity Plus: LPS Assay for Eselectin Biomarker Activity (AID 2283077). The note with it: primary human HUVEC with PBMC; actives raise or lower the signal. In short, it runs like this:
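ELISA readout of E-selectin, 24 h post-dose, HUVEC + PBMC co-culture (LPS system). Gain or loss of signal vs DMSO baseline, bidirectional fit.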

Read-out in test [6]: Interleukin-8 (IL8), CXCL8 (gene 3576)
Briefly: BSK_LPS_IL8: BioMAP Diversity Plus: LPS Assay for Interleukin-8 (IL8) Biomarker Activity (AID 2283078). The note with it: primary human HUVEC with PBMC; actives raise or lower the signal. In short, it runs like this: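 HUVEC + PBMC co-culture, LPS-activated; test chemicals dosed, IL-8 read by ELISA at 24 h. Bidirectional curve fit vs DMSO baseline (gain or loss of signal).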

Read-out in test [7]: Transforming growth factor beta 1 (TGFb1), TGFB1 (gene 7040)
Put plainly: BSK_KF3CT_TGFb1: BioMAP Diversity Plus: KF3CT Assay for Transforming growth factor beta 1 (TGFb1) Biomarker Activity (AID 2283072). The note with it: primary human keratinocytes with fibroblasts; actives raise or lower the signal. In short, it runs like this: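 KF3CT co-culture (keratinocytes + fibroblasts), 24 h exposure → TGF-b1 ELISA → bidirectional fit, DMSO = baseline. Parallel SRB total-protein staining (0.1% SRB, 10% TCA fixation, 560 nm) for cytotoxicity.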

Read-out in a further test: CD40, CD40 (gene 958)
Put plainly: BSK_LPS_CD40: BioMAP Diversity Plus: LPS Assay for CD40 Biomarker Activity (AID 2283076). The note with it: primary human HUVEC with PBMC; actives raise or lower the signal. In short, it runs like this: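 ELISA readout of CD40 in HUVEC/PBMC co-culture (BSK_LPS system), 24 h post-dosing; bidirectional curve fit, DMSO baseline; parallel SRB total-protein staining for cytotoxicity.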

Read-out in test [8]: Matrix Metallopeptidase 9 (MMP9), MMP9 (gene 4318)
Briefly: BSK_KF3CT_MMP9: BioMAP Diversity Plus: KF3CT Assay for Matrix Metallopeptidase 9 (MMP9) Biomarker Activity (AID 2283074).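 As to AC50: MMP9 protein level quantified by ELISA in the co-culture.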 Particulars: primary human keratinocytes with fibroblasts; actives raise or lower the signal. In short, it runs like this:
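ELISA read-out of MMP-9 at 24 h post-dosing in a co-culture of human skin keratinocytes and foreskin fibroblasts. Gain or loss of signal was fitted in both directions against DMSO.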

Chain of E-selectin (Homo sapiens) (P16581 whole entry, looked up): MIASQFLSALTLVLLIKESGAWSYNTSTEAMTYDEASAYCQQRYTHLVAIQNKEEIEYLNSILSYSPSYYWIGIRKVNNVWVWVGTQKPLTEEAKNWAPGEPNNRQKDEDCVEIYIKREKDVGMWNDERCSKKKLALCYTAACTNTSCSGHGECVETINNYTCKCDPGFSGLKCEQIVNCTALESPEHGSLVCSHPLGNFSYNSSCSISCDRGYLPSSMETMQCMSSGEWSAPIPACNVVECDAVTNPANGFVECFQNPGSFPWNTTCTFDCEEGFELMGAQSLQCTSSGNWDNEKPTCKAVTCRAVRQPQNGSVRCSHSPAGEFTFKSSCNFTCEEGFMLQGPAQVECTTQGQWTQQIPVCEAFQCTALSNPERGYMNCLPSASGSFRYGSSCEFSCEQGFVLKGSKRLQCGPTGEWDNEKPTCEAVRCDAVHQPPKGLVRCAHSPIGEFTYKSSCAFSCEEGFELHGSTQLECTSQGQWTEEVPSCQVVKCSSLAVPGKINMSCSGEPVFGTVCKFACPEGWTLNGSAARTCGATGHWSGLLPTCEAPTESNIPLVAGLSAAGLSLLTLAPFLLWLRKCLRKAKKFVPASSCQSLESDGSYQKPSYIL

`Nc1ncc([N+](=O)[O-])s1`: the result in test [1], in [2], in test [3], in test [4], in test [5] and in [6] was inactive.

`COc1cc(OC)nc(NC(=O)NS(=O)(=O)c2ncccc2C(=O)N(C)C)n1`: the outcome in [1], in [2], in [7], in test [3], in test [4] and in [5] was inactive. The result in test [6] was inactive.

One may read the AC50 as the concentration giving half of the maximal activity seen. As to `CC(C)(C)c1cc(O)ccc1O`, the half-maximal activity concentration (AC50) is 29.9 µM (active) in [1]; 28.3 µM (active) in test [2]; 36 µM (active) in [3]; 31.3 µM (active) in [4]; 5.75 µM (active) in the test with CD40, CD40 (gene 958); 12.4 µM (active) in test [5]. Further, the AC50 in test [6] was 13.1 µM (active).

Take `CCOC(=O)/C=C(C)/C=C/C[C@@H](C)CCCC(C)C`: the AC50 in test [1] is 33.8 µM (active); in test [2], 26.3 µM (active); in test [7] it was 13.5 µM (active); in test [3], 7.27 µM (active); in [4] it was 31.2 µM (active); with CD40, CD40 (gene 958) it was 20 µM (active). The AC50 in test [5] is 34.8 µM (active); in test [6], 32.7 µM (active).

Consider `ClC(Cl)=C(Cl)C(Cl)=C(Cl)Cl`, for which the AC50 in test [1] is 34.1 µM (active); in test [2] it was 20 µM (active); in test [3], 20 µM (active); with CD40, CD40 (gene 958) it was 31.4 µM (active). In addition, the outcome in test [4], in test [5] and in test [6] was inactive.

For `CCCCC(CC)CO[N+](=O)[O-]` (centres undefined), the AC50 in test [1] was 36.4 µM (active); in test [3], 30.4 µM (active); in [8], 34.7 µM (active); in test [4], 35.3 µM (active). Also, the outcome in test [2], in [5] and in [6] was inactive.

With `BrCCBr`, the outcome in [1], in [2], in test [3], in [8], in test [4] and in test [5] was inactive. The result in test [6] was inactive.

On to `CC(C)(C)CC(C)(C)c1ccc(O)cc1`, for which the AC50 was 6.93 µM (active) in [1]; 7.85 µM (active) in test [2]; 6.72 µM (active) in [3]; 9.6 µM (active) in test [4]; 7.8 µM (active) in the test with CD40, CD40 (gene 958); 11.7 µM (active) in test [5]. In addition, the AC50 in test [6] was 13.9 µM (active).

As to `COP(=S)(OC)Oc1cc(Cl)c(Cl)cc1Cl`, the outcome in [1] was “inactive”; in test [2], “inactive”; in [3], “inactive”; in test [8], “inactive”; in test [4], “inactive”; with CD40, CD40 (gene 958), “inactive”. In addition, the result in test [5] and in [6] was inactive.

`CC(C)(c1ccccc1)c1ccc(O)c(C(C)(C)c2ccccc2)c1`: the AC50 is 2.33 µM (active) in test [1]; 4.02 µM (active) in test [2]; 2.83 µM (active) in [7]; 4.19 µM (active) in [3]; 2.85 µM (active) in test [4]; 12 µM (active) in test [6].

Take `CC(=O)[O][Hg][c]1ccccc1`: the half-maximal activity concentration (AC50) in test [1] is 0.617 µM (active); in test [2], 0.707 µM (active); in test [7], 0.146 µM (active); in test [8], 0.189 µM (active); in [4], 0.625 µM (active); in test [5], 3.35 µM (active). Moreover, the AC50 in test [6] was 6.47 µM (active).

For `C[C@]12CCC(=O)C[C@@H]1CC[C@@H]1[C@@H]2CC[C@]2(C)[C@@H](O)CC[C@@H]12`, the result in test [1], in test [2], in test [3], in [4] and in test [6] was inactive. Moreover, the AC50 in [5] was 28.1 µM (active).

As for `CC(=O)OC(c1ccccc1)C(Cl)(Cl)Cl` (centres undefined), the outcome is “inactive” in test [1]; “inactive” in [2]; “inactive” in test [3]; “inactive” in test [4]; “inactive” in the test with CD40, CD40 (gene 958); “inactive” in [5]. The result in test [6] was inactive.

Take `COP(=S)(OC)Oc1c(Cl)cc(C)cc1Cl`: the outcome in [1] is “inactive”; in test [2], “inactive”; in [3], “inactive”; in [4], “inactive”; in the test with CD40, CD40 (gene 958), “inactive”; in test [5] it was “inactive”. For the same molecule, in [6], the outcome was inactive.

Turning to `CC(C)c1ccc(CO)cc1`, the result in test [1], in [2], in test [3], in test [4], in test [5] and in test [6] was inactive.

For the molecule `CCOP(=S)(OCC)Oc1nc(Cl)c(Cl)cc1Cl`, the result in test [1], in test [2], in test [3], in test [8], in test [4] and in test [5] was inactive. Moreover, in [6], the result was inactive. In addition, in the test with CD40, CD40 (gene 958), the AC50 is 20 µM (active).

With `O=C(O)C(F)(F)C(F)(F)C(F)(F)C(F)(F)C(F)(F)C(F)(F)F`, the outcome in [1] was “inactive”; in test [2], “inactive”; in test [3] it was “inactive”; in test [4] it was “inactive”; with CD40, CD40 (gene 958), “inactive”; in [5], “inactive”. Also, the result in test [6] was inactive. For the same molecule, the AC50 in [6] is 14.6 µM (active) and 30 µM (active).
